Measurements: PubChem BioAssay (NCI)
Compounds without any hit were thinned out: in the full panel of roughly 79,000, 15% have a hit. Rule as the data show it: active = growth inhibition above about 70%; inactive = the rest.

What was measured:
[1] = NCI Yeast Anticancer Drug Screen. Data for the rad50 strain (AID 155);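 also: 0% = growth of vehicle-only cultures of the same strain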; settings: S. cerevisiae rad50 strain growth inhibition; at 50.0 µM; hits give high values
Outline: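 A DNA repair-deficient yeast mutant serves as the test organism; compound-induced growth inhibition is calculated against vehicle-treated cells.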

[2] = NCI Yeast Anticancer Drug Screen. Data for the mec2-1 strain (AID 157); settings: S. cerevisiae mec2-1 strain, at 50.0 µM, hits give high values
Outline: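 Yeast mec2-1 mutant treated with compound. Readout: growth inhibition vs vehicle controls.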

[3] = NCI Yeast Anticancer Drug Screen. Data for the sgs1 mgt1 strain (AID 161);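 also: 0% = growth of cultures given vehicle only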; settings: S. cerevisiae sgs1 mgt1 strain, at 50.0 µM, hits give high values
Outline: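 Test agents were incubated with a DNA-repair-mutant yeast strain. Growth was then read and compared against vehicle-treated controls.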

[4] = NCI Yeast Anticancer Drug Screen. Data for the cln2 rad14 strain (AID 165);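 also: 0% = growth equal to vehicle treated cultures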; settings: S. cerevisiae cln2 rad14 strain, at 50.0 µM, hits give high values
Outline: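 cln2 rad14 yeast strain; compound exposure; growth inhibition read vs vehicle controls.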

[5] = NCI Yeast Anticancer Drug Screen. Data for the bub3 strain (AID 167); settings: S. cerevisiae bub3 mutant strain, at 50.0 µM, hits give high values
Outline: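 Inhibition values come from growth of compound-treated mutant yeast normalised to vehicle-treated controls.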

[6] = NCI Yeast Anticancer Drug Screen. Data for the mlh1 rad18 strain (AID 175); settings: S. cerevisiae mlh1 rad18 strain growth inhibition; at 50.0 µM; hits give high values
Outline: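 Yeast w/ defined DNA-repair lesions; compound exposure; growth vs vehicle controls → % inhibition.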

Measured: growth inhibition

CCCCCCC(C#N)(CCN(C)C)c1ccccc1 (stereo unspecified)
inactive: [1] 15.4% | [2] 18.7% | [3] 14.3% | [4] -8% | [5] 50.1% | [6] 22.8%

COc1cc(Cl)ccc1C
inactive: [1] -1.2% | [2] -1.75% | [3] 5.75% | [4] -14.3% | [5] 18.1% | [6] -16.6%

Cc1ccc(-c2n[nH]c(=O)n2/N=C\c2ccc([N+](=O)[O-])cc2)cc1
inactive: [1] 34% | [2] 7.3% | [3] -12.4% | [4] 3.55% | [5] -11.9% | [6] -41.5%

Cc1ccc(N=Nc2c(C)nn(-c3ccccc3)c2C)c(Br)c1
inactive: [1] 26.6% | [2] 10.8% | [3] 47.5% | [4] 4.1% | [5] 18.9% | [6] 38.6%

Cc1ccc(Nc2ccc(O)c3c2C(=O)c2ccccc2C3=O)cc1
inactive: [1] -17.9% | [2] -3.6% | [3] 5.45% | [4] -29.6% | [5] 16.1% | [6] 15.5%

CN=C(NC)C(c1ccccc1)c1ccccc1
inactive: [1] -0.5% | [2] -9.7% | [3] -5.7% | [4] -15.8% | [5] -5.8% | [6] -9.3%

CCCNC(=O)/C=C\S(=O)CCC (stereo unspecified)
inactive: [1] -1.15% | [2] 2.9% | [3] 1.15% | [4] -16.5% | [5] 16.9% | [6] -2.6%

COC(=O)c1ccc(/C2=c3\cc/c([n-]3)=C(\c3ccc(C(=O)OC)cc3)c3ccc([n-]3)/C(c3ccc(C(=O)OC)cc3)=c3/cc/c([n-]3)=C(\c3ccc(C(=O)OC)cc3)c3ccc2[n-]3)cc1.[Mn]
inactive: [1] 14.8% | [2] 23.1% | [3] 12.5% | [4] -3.65% | [5] -4.55% | [6] 53.7%

CCCCCOC(=S)S.[Ag]
inactive: [1] -5.65% | [2] -15.2% | [3] -1.55% | [4] 13.2% | [5] -16.2% | [6] -8.4%

Nc1ccc(C(=O)N/C(=C\c2cccc([N+](=O)[O-])c2)c2nc3ccc(Cl)cc3[nH]2)cc1
inactive: [1] -10.1% | [2] -21.4% | [3] -25.3% | [4] -17.9% | [5] 1% | [6] -15.9%

CC1C[C@]2(C)C(=NCCN)Nc3ccccc3[C@@H]2N(C)c2ccccc21 (stereo partly specified)
inactive: [1] -14.4% | [2] -25.6% | [3] -10.8% | [4] -28.6% | [5] -13.2% | [6] 13.3%

OC(c1cccc(Cl)c1)C(Cl)Cl (stereo unspecified)
inactive: [1] -2.55% | [2] -9.45% | [3] -22% | [4] -4.15% | [5] -14.5% | [6] 1.95%

CCCCCCCc1cc(=O)[nH]c(=S)[nH]1
inactive: [1] 4.05% | [2] -4.9% | [3] 0.5% | [4] -10.8% | [5] 11.3% | [6] -5.4%

Nc1cccc2ccc(Cl)nc12
inactive: [1] 37.9% | [2] 19.4% | [3] 14.2% | [4] 9.7% | [5] 16.3% | [6] -5%

CCOC(=O)N1c2ccccc2S(=O)(=O)c2ccccc21
inactive: [1] 40.5% | [2] -10.3% | [3] -26.4% | [4] -16.1% | [5] -22.9% | [6] -52.2%

OCc1cccc(F)c1
inactive: [1] -15.4% | [2] -42.6% | [3] -31.4% | [4] 8.1% | [5] -21.4% | [6] -5.35%

Cc1cc(Cl)ccc1NC(=O)C1C(=O)N(c2ccc(Cl)cc2C)C(=O)/C1=N\NC(N)=S (stereo unspecified)
inactive: [1] -16.6% | [2] -6.6% | [3] -22.5% | [4] -0.25% | [5] -2.5% | [6] -27.1%

O=C(O)c1c(-c2ccccc2)c(=O)[nH]c2ccccc12
inactive: [1] -6.8% | [2] 4.05% | [3] -36.8% | [4] 17.1% | [5] 13.2% | [6] 11.1%

CCc1ccccc1-n1[nH]c(C)c(C=N)c1=O
inactive: [1] -8.2% | [2] -18.1% | [3] -18.2% | [4] -14.1% | [5] -16.7% | [6] -8.15%

N#Cc1c(N)nc(N)nc1Nc1ccc(Cl)cc1
inactive: [1] 13.6% | [2] -8.7% | [3] 9.25% | [4] 26.9% | [5] -5.8% | [6] 25.6%

CC(=O)Nc1ccccc1NOC(=O)c1ccccc1NC(C)=O
inactive: [1] -3.1% | [2] -8.9% | [3] 4.45% | [4] 32.7% | [5] 25.1% | [6] 18.1%
